Measurements from PubChem BioAssay.
A number with no mark means an inactive call. Active and inactive are the calls of the source.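 How the source made its calls: active means GFP response above 150% of the DMSO level; inconclusive means fewer than 70 events counted for a yeast strain; inactive means the rest.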

assay: modulators of CIT2-GFP expression in yeast, confirmation, S. cerevisiae, GFP fusion, cherry picks, mother/daughter gates (AID 2274); conditions: S. cerevisiae CIT2-GFP strain, flow cytometry, 3 h; at 10 µM; stronger effect = higher value

Compared with O=C(CCC(F)(F)F)N1CCC(CO)(CCc2ccccc2)CC1, O=C(O)C1CCN(S(=O)(=O)c2ccc(Oc3ccccc3)cc2)CC1 is lower in GFP response, % of DMSO: 107% for the first, 99.3% for the second.

Going from O=C(Nc1cc(Sc2ccccn2)cc([N+](=O)[O-])c1)c1cccc(F)c1 to Cc1cc(NC(=O)c2cccnc2Cl)ccc1NC(=O)c1cc2ccccc2o1, the GFP response, % of DMSO rises from 97.2% to 103%.

Compared with CC(=O)Nc1cccc(/C(C)=N/NC(=O)c2ccccc2Cl)c1, C/C(=N\NC(=O)COc1ccccc1-c1ccccc1)c1ccccn1 is higher in GFP response, % of DMSO: 99.7% for the first, 102% for the second.

Going from Cc1cc(Br)c2c(c1)/C(=C/C(=O)c1cccs1)C(=O)N2 to O=C(Cc1ccc(Cl)cc1)NNC(=S)NC(=O)c1cccs1, the GFP response, % of DMSO rises from 98.4% to 109%.

Going from N=C1S/C(=C\c2ccco2)C(=O)N1c1nccs1 to Cc1cccn2c(=O)c(/C=C(\C#N)C(=O)NCc3ccco3)c(N3CCCC(C)C3)nc12 (stereo unspecified), the GFP response, % of DMSO falls from 108% to 99.7%.

Going from CC(=O)c1cc(NC(=O)c2ccc(C)cc2)c(=O)oc1C to COc1ccc(NC(=O)Nc2ccon2)c(OC)c1, the GFP response, % of DMSO rises from 99.3% to 103%.

First: O=S(=O)(c1ccc(Oc2ccc(Br)cc2)cc1)N1CCOCC1
Second: CCS(=O)(=O)Nc1cccc(C2=NN(S(C)(=O)=O)C(c3ccccc3)C2)c1 (stereo unspecified)
The GFP response, % of DMSO of the first is lower: 95% for the first, 111% for the second.

For Cc1ccc(C(C(=O)NC2CCCCC2)N(CCCN2CCOCC2)C(=O)c2snc(C(N)=O)c2N)cc1 (stereo unspecified), the GFP response, % of DMSO was 102%.

For COc1ccc2c(/C=C/c3cc[n+](C)cc3)c[nH]c2c1, the GFP response, % of DMSO was 161% (active).
